# Assay results published in ChEMBL document CHEMBL4513149, “CO-ADD screening of MMV (CH) - MMV compounds” (2021).
# The campaign covered roughly 21,000 compounds. Fewer than 10 showed an effect of 50% or more. Not all results are given here. Measured potencies and affinities stand elsewhere.
# Tested on: Acinetobacter baumannii
# Conditions: Concentration 20 uM; ASSAY_TEST Inhibition of Bacterial Growth; detection method Absorption (OD600); MEDIA CAMHB; plate type 384well; NBS; CORNING #3640; time 18 hr
row,SMILES,Inhibition [%]
1,O=C(CN1CCOCC1)Nc1ccc2ncnc(Nc3ccc(OCc4cccc(F)c4)c(Cl)c3)c2c1,8.91
2,Cl.O=C(Nc1ccc(N2CCNCC2)nc1)c1oc(-c2ccccc2)nc1C(F)(F)F,4.8
